Results taken from PubChem BioAssay AID1159580 (chemical genetic matrix, 2015).
Out of some 5,500 compounds screened, about 2,000 (36%) were called active. Inconclusive results (about 18%) are left out. Cut-off read from the data, not from the text of the source: active = normalized growth mostly below about 0.91 (no sharp cut-off); inconclusive = no clear call, values can overlap the other calls; inactive = mostly above about 0.92. This is one part of the list.

Assay: chemical genetic growth profiling, strain panel (AID 1159580);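 note: tested at 20 µM; growth read once vehicle control cultures reached saturation at 30 °C; 1 = growth at the plate median or of vehicle wells; lower values mean less growth of the strain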
Conditions: S. cerevisiae deletion strains, growth OD

Measured: normalized growth

Nc1ccc(N2C(=O)c3ccccc3C2=O)c(Cl)c1
inactive: locus YAL040C, strain CLN3, hits give low values 1.06 | locus YCL061C, strain MRC1 (second series), hits give low values 1.01 | locus YER002W, strain NOP16, hits give low values 0.974 | locus YGR078C, strain PAC10, hits give low values 0.98 | locus YJR075W, strain HOC1, hits give low values 1 | locus YNL153C, strain GIM3, hits give low values 0.995 | locus YNL175C, strain NOP13, hits give low values 0.958 | locus YNL197C, strain WHI3, hits give low values 0.935 | locus YNL224C, strain SQS1, hits give low values 0.94 | locus YNL322C, strain KRE1, hits give low values 0.986 | locus YOR083W, strain WHI5 (second series), hits give low values 1.02
